Bioassay records (PubChem BioAssay)
MazF activator: MazEF (E. coli) toxin RNase activation; P0AE70; FAM/BHQ RNA-DNA oligo cleavage fluorescence, 5 h; activation, % at 20 µM; 350,000 tested, 0.32% active; AID 504720; in the data active means activation above about 50%
Target sequence (P0AE70 whole entry, looked up): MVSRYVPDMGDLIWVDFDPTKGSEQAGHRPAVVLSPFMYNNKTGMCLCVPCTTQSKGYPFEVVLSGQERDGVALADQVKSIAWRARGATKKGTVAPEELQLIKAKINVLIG
Mtb betalactam: beta-lactam sensitization of Mtb H37Rv; inhibition, % at 25 µM; 330,000 tested, 0.27% active; M. tuberculosis H37Rv growth with meropenem, percent inhibition; call rule not given here;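 further: growth measured after seven days incubation then overnight dye step; 0% = bacteria only wells and 100% = bacteria with antibiotic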
CCHFV vOTU inh: CCHFV vOTU protease inhibition; Pep-AMC fluorescence; inhibition, % at 11.5 µM; 370,000 tested, 0.55% active; further: 0% = vehicle wells with enzyme and 100% = no enzyme wells
FBA Mtb inh: Mtb fructose-bisphosphate aldolase inhibition. P9WQA3. inhibition, % at 1 µM. purified M. tuberculosis FBA, fluorescence read-out. 360,000 tested, 2.3% active; in the data active means inhibition above about 27%;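 further: 0% = vehicle and 100% = reference inhibitor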
Target sequence (P9WQA3 whole entry, looked up): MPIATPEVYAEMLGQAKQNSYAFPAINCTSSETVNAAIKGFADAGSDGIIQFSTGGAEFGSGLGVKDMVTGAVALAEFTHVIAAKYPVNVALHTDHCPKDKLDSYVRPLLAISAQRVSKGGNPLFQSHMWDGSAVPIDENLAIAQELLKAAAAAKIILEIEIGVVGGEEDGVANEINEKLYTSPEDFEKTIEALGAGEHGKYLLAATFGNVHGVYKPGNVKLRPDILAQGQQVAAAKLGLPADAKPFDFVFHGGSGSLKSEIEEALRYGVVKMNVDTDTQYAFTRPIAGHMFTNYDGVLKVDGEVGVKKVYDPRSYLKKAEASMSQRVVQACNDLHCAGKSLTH
GDH-TPI counter-1: inhibits GDH-TPI coupling enzymes, artifact for Mtb FBA screen | GDH-TPI coupled enzyme counterscreen, NADH absorbance | inhibition, % at 4.8 µM | 360,000 tested, 1.2% active;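 further: 0% = DMSO wells and 100% = wells lacking the enzyme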
Mtb FBA confirm: confirmation of M. tuberculosis fructose-bisphosphate aldolase inhibitors; AID 651616; inhibition, % at 1 µM; purified M. tuberculosis FBA, fluorescence read-out; 5,600 tested, 78% active; shares compounds with FBA Mtb inh; in the data active means inhibition above about 27%;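 further: 0% = vehicle wells and 100% = reference inhibitor wells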
GDH-TPI counter-2: inhibits GDH-TPI coupling enzymes, flagging Mtb FBA hits; inhibition, % at 1 µM; 5,600 tested, 81% active; GDH-TPI coupled enzyme counterscreen, fluorescence; AID 652141; shares compounds with FBA Mtb inh; in the data active means inhibition above about 10%
The depositor's hits bear a star. Only some compounds are listed: those with a hit (about 4% of all), similar ones and a draw of the others. Unless noted, no stated cut-off is given here; in the data, active means inhibition above about 30%; inactive means the rest.

For COc1ccc(-c2nc(C#N)c(NCCc3ccccc3)o2)cc1OC the results were MazF activator -3.3, Mtb betalactam -4.3, CCHFV vOTU inh -36.5, FBA Mtb inh 101.5*, GDH-TPI counter-1 20.0, Mtb FBA confirm active and GDH-TPI counter-2 active.
Screening O=C(CNC(=O)c1ccc2c(c1)OCCO2)N/N=C/c1ccco1 returned MazF activator -2.5, Mtb betalactam -0.6, CCHFV vOTU inh -0.5, FBA Mtb inh 1.2 and GDH-TPI counter-1 1.1.
`O=C(O)CN1C(=O)/C(=C\c2cc(Br)ccc2OCc2ccc(Cl)cc2)SC1=S` gave MazF activator -10.9, Mtb betalactam 3.4, CCHFV vOTU inh 13.7, FBA Mtb inh -2.5 and GDH-TPI counter-1 3.4.
For CCOC(=O)C1=C(COC(=O)C2CC(=O)N(c3ccc(C)cc3)C2)NC(=O)NC1C (stereo not given) the results were MazF activator -0.5, Mtb betalactam -4.3, CCHFV vOTU inh 8.0, FBA Mtb inh 65.1*, GDH-TPI counter-1 3.9, Mtb FBA confirm 138.1* and GDH-TPI counter-2 88.8*.
`COc1ccc(CCC(=O)Nc2ccc3c(c2)OCO3)cc1OC` gave MazF activator 9.0, Mtb betalactam 0.6, CCHFV vOTU inh -0.1, FBA Mtb inh -0.5 and GDH-TPI counter-1 -2.5.
O=C(/C=C/Nc1cccc(C(F)(F)F)c1)c1ccco1 was read as MazF activator 2.9, Mtb betalactam 4.2, CCHFV vOTU inh 13.8, FBA Mtb inh -0.2 and GDH-TPI counter-1 7.0.
Screening CCOC(=O)c1[nH]c2ccc(OC)cc2c1N=CN(C)C returned MazF activator -8.8, Mtb betalactam -2.3, CCHFV vOTU inh -12.6, FBA Mtb inh 39.3*, GDH-TPI counter-1 2.8, Mtb FBA confirm active and GDH-TPI counter-2 174.7*.
CCCNC(=O)c1cn(CC)c2cc(N3CCN(C(=O)c4ccco4)CC3)c(F)cc2c1=O was read as MazF activator 2.3, Mtb betalactam 87.5, CCHFV vOTU inh -23.9, FBA Mtb inh 79.9*, GDH-TPI counter-1 10.3, Mtb FBA confirm 142.2* and GDH-TPI counter-2 113.0*.
For CC(=O)NC(Cc1ccc2c(c1)OCO2)C(=O)N1CCCC1 (stereo not given) the results were CCHFV vOTU inh 2.7.
CNC(=O)Oc1cccc(-c2cn3cc(Cl)ccc3n2)c1 was read as MazF activator 5.4, Mtb betalactam 3.7, CCHFV vOTU inh -1.0, FBA Mtb inh 6.5 and GDH-TPI counter-1 10.6.
`COc1ccc2oc(C(=O)OCC(=O)N(C)Cc3ccccc3)c(C)c2c1` gave MazF activator 0.0, Mtb betalactam 2.8, CCHFV vOTU inh -1.0, FBA Mtb inh 30.6*, GDH-TPI counter-1 1.7, Mtb FBA confirm 157.8* and GDH-TPI counter-2 167.8*.
`CC1=C(C(=O)OCC2CCCO2)C(c2ccncc2)C2=C(CC(C)(C)CC2=O)N1` (stereo not given) gave MazF activator 1.3, Mtb betalactam 34.3, CCHFV vOTU inh -36.1, FBA Mtb inh 38.2*, GDH-TPI counter-1 -1.0, Mtb FBA confirm 58.5* and GDH-TPI counter-2 58.1*.
`Cc1cc(=O)[nH]c2nc3ccccc3n12` gave MazF activator 4.0, CCHFV vOTU inh -14.3, FBA Mtb inh 47.3*, GDH-TPI counter-1 15.9, Mtb FBA confirm 75.6* and GDH-TPI counter-2 59.7*.
Screening CCc1ccc(CNCC(=O)N2CCC3(CC2)OCCO3)s1 returned CCHFV vOTU inh 8.4.
CCn1c(=O)n(CC(=O)N2CCOCC2)c(=O)c2ccccc21 was read as CCHFV vOTU inh -4.4.
`O=c1[nH]c(CN(CCO)CCO)nc2c1C1(CCCCC1)Cc1ccccc1-2` gave MazF activator -17.6, CCHFV vOTU inh -3.0, FBA Mtb inh 0.6 and GDH-TPI counter-1 16.4.
Screening Cc1ccc(Oc2ncc(CN3CCOCC3)s2)cc1 returned MazF activator -0.8, Mtb betalactam 2.3, CCHFV vOTU inh 4.3, FBA Mtb inh 38.4*, GDH-TPI counter-1 -5.5, Mtb FBA confirm 49.6* and GDH-TPI counter-2 44.3*.
For O=C(N/N=C/c1ccc2c(c1)OCO2)c1cc(-c2ccncc2)nc2ccccc12 the results were MazF activator 1.1, Mtb betalactam -0.9, CCHFV vOTU inh 6.5, FBA Mtb inh -6.7 and GDH-TPI counter-1 23.0.
Screening O=C(O)c1ccccc1N/C=C\[N+](=O)[O-] returned MazF activator -7.4, Mtb betalactam -6.7, CCHFV vOTU inh -6.7, FBA Mtb inh 31.7*, GDH-TPI counter-1 7.0, Mtb FBA confirm 70.5* and GDH-TPI counter-2 56.4*.
